Only some compounds are listed: those with a hit (about 1.1% of all), similar ones and a draw of the others.
HBB splice mod: alters splicing of the hemoglobin beta chain | HBB splicing reporter cell assay, activation; EGFP reporter with mutant IVS2-654 intron; response scale: normalised to 500 nM splice-correcting PNA | 65,000 compounds, 0.06% hits | Potency, µM (top dose mostly 46.1 µM), usual class: activators
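HeLa cells stably expressing EGFP interrupted by mutant beta-globin intron 2 (IVS2-654), 500/well in 2% FCS. Treated with compound for 2 days at 37C. Splicing correction scored as total well GFP intensity (488 nm excitation, 500-520 nm emission); 500 nM antisense PNA served as control.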
Hsp90 Hop PPI: changes Hsp90-Hop TPR2A binding signal, up or down; AlphaScreen TPR2A-His6 binding biotin-Hsp90 C-terminal peptide; Potency, µM (doses to about 57 µM); 71,000 compounds, 0.44% hits; active = well fitted curve in either direction with a large enough effect; inconclusive = small, poorly fitted or top-dose-only effect, or another doubt
GBA mod: modulators of human glucocerebrosidase; P04062; purified enzyme, resorufin glucoside fluorescence (screen aimed at inhibitors), 20 min; Potency, µM; 48,000 compounds, 1.1% hits; AID 360; in the data active = potency below about 15 µM; inconclusive = mostly about 16 µM to 33 µM;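 note: the screen sought inhibitors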
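Wild-type enzyme at 0.2 nM final in 50mM citric acid/KH2PO4, 10mM sodium taurocholate, 0.01% tween-20, pH 5.9, with resorufin beta-D-glucopyranoside at 30 uM final. Compounds titrated, 20 min at RT, red fluorescence read; AC50 from titration.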
Epigenetic mod: epigenetic GFP locus derepression in mouse cells; mouse C127i GFP locus derepression, cytometry, 30 h; Potency, µM (series often up to 46.1 µM); 68,000 compounds, 0.09% hits; AID 597
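Derepression screen: silenced CMV-GFP reporter in murine C127i cells, 30 h compound incubation at 37 C, washed cells imaged by laser-scanning cytometer to enumerate GFP-expressing objects of 20 to 120 um.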
USP2a inh: blocks human ubiquitin-specific protease USP2a | O75604 | USP2a enzymatic assay, qHTS inhibition | Potency, µM (doses to about 38.3 µM), usual class: inhibitors | 60,000 compounds, 0.1% hits; note: nearly all actives have a fitted effect of over 60% in size
Target sequence (O75604 whole entry, looked up): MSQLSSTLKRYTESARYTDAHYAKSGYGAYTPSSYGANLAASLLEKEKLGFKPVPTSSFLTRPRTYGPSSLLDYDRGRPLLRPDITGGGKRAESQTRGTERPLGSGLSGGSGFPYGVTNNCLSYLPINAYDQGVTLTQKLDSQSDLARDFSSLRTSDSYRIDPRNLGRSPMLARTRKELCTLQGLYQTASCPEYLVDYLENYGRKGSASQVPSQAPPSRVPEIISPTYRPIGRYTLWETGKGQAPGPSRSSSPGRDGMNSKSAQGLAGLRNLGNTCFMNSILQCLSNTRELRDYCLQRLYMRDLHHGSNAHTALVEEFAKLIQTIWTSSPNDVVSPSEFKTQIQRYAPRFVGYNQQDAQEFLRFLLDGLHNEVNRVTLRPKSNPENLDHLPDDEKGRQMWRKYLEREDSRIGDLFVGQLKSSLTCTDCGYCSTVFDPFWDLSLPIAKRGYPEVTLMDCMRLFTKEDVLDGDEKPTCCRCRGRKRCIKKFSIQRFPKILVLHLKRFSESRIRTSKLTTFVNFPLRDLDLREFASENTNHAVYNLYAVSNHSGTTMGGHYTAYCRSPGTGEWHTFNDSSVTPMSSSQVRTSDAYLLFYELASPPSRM
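Inhibition is measured in a cell-free coupled assay with 20 nM USP2 core, 20 nM Ub-PLA2 and 20 uM NBD C6-HPC, 2.5 h incubation. Activity normalized to NEM control.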
UbGFP stabilizer: ubiquitin-GFP accumulation via proteasome inhibition | Ubiquitin-GFP reporter cells, proteasome inhibition, GFP fluorescence; response scale: untreated = 0%, 10 µM MG-132 = 100% | Potency, µM (series often up to 45.9 µM), hits mostly activators | 67,000 tested, under 10 active | AID 526; active = well fitted activation curve with a large enough effect, not every such curve was filed as active; inconclusive = small, poorly fitted or top-dose-only effect, or another doubt; inactive = no such curve, though single readings can be large or run the other way
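Proteasome blockade was scored as a rise in GFP-expressing U2OS cells carrying a ubiquitin(G76V)-GFP construct, imaged after 4 hr compound treatment at 37 °C across a 46 uM–2.9 nM series.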
Hsp90-TPR2A inh: confirmation and counter-screen of Hsp90 TPR2A co-chaperone interaction disrupters | shares compounds with Hsp90 Hop PPI | AlphaScreen TPR2A-His6 / biotin-Hsp90 peptide binding | activity, negative = inhibition, % at 40 µM or 46 µM, hits read low | 45 compounds, 100% hits | AID 632;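 active = compound lowering the Hsp90 and TPR2A binding signal, whether or not the linker counterscreen also flagged it as an artifact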
A number is an active result; [ ] = dose if it differs, or a comment. Unless noted, calls come from the whole dose curve; as a rule, active = well fitted curve in the direction sought with a large enough effect; inconclusive = small, poorly fitted or top-dose-only effect, or another doubt; inactive = no such curve, though single readings can be large; an effect the other way counts as inactive or inconclusive.

Screening C=CC(=O)OCC(CC)CCCC (configuration not stated) returned HBB splice mod inactive and Hsp90 Hop PPI inactive.
CN(C)[C@@H]1C(=O)C(C(N)=O)=C(O)[C@]2(O)C(=O)C3=C(O)c4c(O)cccc4[C@](C)(O)[C@H]3C[C@@H]12 was read as HBB splice mod inactive[9.22 µM], Hsp90 Hop PPI inactive[11 µM], Epigenetic mod inactive[9.22 µM] and UbGFP stabilizer inactive[9.17 µM].
CC1=NN(c2ccc(S(=O)(=O)O)cc2C)C(=[OH+])[C@H]1N=Nc1cc(S(=O)(=O)O)ccc1C(=O)O.O.[Cr] was read as HBB splice mod inactive[9.22 µM], Hsp90 Hop PPI inactive[11 µM], Epigenetic mod inactive[9.22 µM] and UbGFP stabilizer inactive[9.17 µM].
CN(N=O)c1ccc(O)c(O)c1 was read as HBB splice mod inactive, Hsp90 Hop PPI 3.16µM, Epigenetic mod inactive, USP2a inh 12.6µM and UbGFP stabilizer inactive.
Screening N#CC(C#N)=Cc1cc(O)c(O)c(O)c1 returned HBB splice mod inactive, Hsp90 Hop PPI 7.94µM, Epigenetic mod inactive, USP2a inh inconclusive and UbGFP stabilizer inactive.
`O=C1CCCC2C3CC(CN12)C1CCCCN1C3` (configuration not stated) gave USP2a inh inactive.
`N[C@@H](Cc1cc(O)c(O)cc1O)C(=O)O` gave HBB splice mod inactive, Hsp90 Hop PPI 7.94µM, Epigenetic mod inactive, USP2a inh 6.31µM and UbGFP stabilizer inactive.
For O=C1C=CC(=O)c2c(O)cccc21 the results were USP2a inh 12.6µM.
For CN1C(=O)N(C)C(=O)C2(Cc3c(nc4ccccn4c3=O)N3CCC(Cc4ccccc4)CC32)C1=O (configuration not stated) the results were HBB splice mod inactive, Hsp90 Hop PPI inactive, GBA mod 13.3, Epigenetic mod inactive, USP2a inh inactive and UbGFP stabilizer inactive.
C#CCN[C@@H](C)Cc1ccccc1 was read as HBB splice mod inactive, Hsp90 Hop PPI inactive, Epigenetic mod inactive, USP2a inh inactive and UbGFP stabilizer inactive.
Screening C[C@]1(O)CC[C@H]2[C@@H]3[C@@H](O)CC4=CC(=O)CC[C@@]4(C)[C@H]3CC[C@]21C returned HBB splice mod inactive[9.22 µM], Hsp90 Hop PPI inactive[11 µM], Epigenetic mod inactive[9.22 µM] and UbGFP stabilizer inactive[9.17 µM].
Screening c1ccc2c(c1)-c1cccc3cccc-2c13 returned HBB splice mod inactive and Hsp90 Hop PPI 31.6µM.
O=P(O)(O)CCP(=O)(O)O was read as HBB splice mod inactive[9.22 µM], Hsp90 Hop PPI inactive[11 µM], Epigenetic mod inactive[9.22 µM] and UbGFP stabilizer inactive[9.17 µM].
Screening O=C1CN=C(c2ccccc2)c2oc3ccc(Br)cc3c2N1 returned HBB splice mod inactive, Hsp90 Hop PPI inactive, GBA mod 3.26, Epigenetic mod inactive, USP2a inh inactive and UbGFP stabilizer inactive.
Screening O=C(O)Cc1cccnc1C(=O)O returned Hsp90 Hop PPI 7.94µM, Epigenetic mod inactive and UbGFP stabilizer inactive.
For CC(=O)[C@@H]1CC[C@H]2[C@H]3CC[C@H]4C[C@@H](O)CC[C@]4(C)[C@@H]3CC[C@]12C the results were HBB splice mod inactive, Hsp90 Hop PPI inactive, Epigenetic mod inactive, USP2a inh inactive and UbGFP stabilizer inactive.
`Brc1ccc(Oc2ccc(Br)cc2Br)c(Br)c1` gave HBB splice mod inactive and Hsp90 Hop PPI 31.6µM.
Screening COCCCn1c(N)c(C(=O)NCCC(C)C)c2nc3ccccc3nc21 returned HBB splice mod inactive[0.369 µM], Hsp90 Hop PPI 25.1µM, GBA mod inactive, Epigenetic mod inactive, USP2a inh inactive and UbGFP stabilizer inactive.
Screening O=C1CN=C(c2cccs2)c2c(sc3c2CCCC3)N1 returned Hsp90 Hop PPI inactive, GBA mod inactive, Epigenetic mod inactive, USP2a inh 6.31µM and UbGFP stabilizer inactive.
Screening CC1(C)C(O)CC(O)[C@]2(C)C1CC(=O)[C@]1(C)C2CC[C@@]2(C)C(c3ccoc3)OC(=O)C3OC321 (some centres not stated) returned USP2a inh inactive.
NC(=O)CI was read as HBB splice mod inactive, Hsp90 Hop PPI inactive, Epigenetic mod inactive, USP2a inh 25.1µM and UbGFP stabilizer inactive.
Cn1nc(Cc2ccccc2)nc2c(=O)n(C)c(=O)nc1-2 was read as Hsp90-TPR2A inh active.
Screening CC1CCN2c3nc4ccccn4c(=O)c3CC3(C(=O)N(C)C(=O)N(C)C3=O)C2C1 (configuration not stated) returned HBB splice mod inactive, Hsp90 Hop PPI inactive, GBA mod inactive, Epigenetic mod inactive, USP2a inh inactive and UbGFP stabilizer inactive.
For CN1CCN(C(=O)COc2ccc3ccccc3c2Br)CC1 the results were HBB splice mod inactive, Hsp90 Hop PPI 2.51µM, Epigenetic mod inactive, USP2a inh inactive and UbGFP stabilizer inactive.
Screening N[C@]1(C(=O)O)CC[C@@H](C(=O)O)C1 returned HBB splice mod inactive, Hsp90 Hop PPI inactive, Epigenetic mod inactive and UbGFP stabilizer inactive.
Screening CCC1CN2CCc3cc(OC)c(OC)cc3C2CC1CC1NCCc2cc(OC)c(OC)cc21 (configuration not stated) returned USP2a inh inactive.
Cc1cccn2c(=O)c3c(nc12)N1CCC(Cc2ccccc2)CC1C1(C3)C(=O)N(C)C(=O)N(C)C1=O (configuration not stated) was read as HBB splice mod inactive, Hsp90 Hop PPI inactive, GBA mod 6.33, Epigenetic mod inactive, USP2a inh inactive and UbGFP stabilizer inactive.
Screening CCn1nc(-c2cccs2)nc2c(=O)n(C)c(=O)nc1-2 returned HBB splice mod inactive, Hsp90 Hop PPI 1.58µM, GBA mod inactive, Epigenetic mod inactive, USP2a inh inactive, UbGFP stabilizer inactive and Hsp90-TPR2A inh active.
Screening O=C(O)COc1ccccc1 returned HBB splice mod inactive and Hsp90 Hop PPI inactive.
For O=C(O)[C@@H]1[C@H](C(=O)O)[C@]2(Cl)C(Cl)=C(Cl)[C@@]1(Cl)C2(Cl)Cl the results were HBB splice mod inactive[9.22 µM], Hsp90 Hop PPI inactive[11 µM], Epigenetic mod 3.16µM and UbGFP stabilizer inactive[9.17 µM].
For O=[As](O)(O)c1ccc(N=Nc2ccc([As](=O)(O)O)cc2)cc1 the results were HBB splice mod inactive[9.22 µM], Hsp90 Hop PPI inactive[11 µM], Epigenetic mod inactive[9.22 µM] and UbGFP stabilizer inactive[9.17 µM].
Screening CC[C@H](CO)NC(=O)[C@@H]1C=C2c3cccc4[nH]cc(c34)C[C@@H]2N(C)C1 returned HBB splice mod inactive, Hsp90 Hop PPI inactive, Epigenetic mod inactive, USP2a inh inactive and UbGFP stabilizer inactive.
`Cc1ccc(NC(=[OH+])c2cc3ccccc3cc2O)c(C)c1.Cc1ccc(NC(=[OH+])c2cc3ccccc3cc2O)c(C)c1.[Ni]` gave HBB splice mod inactive[9.22 µM], Hsp90 Hop PPI inactive[11 µM], Epigenetic mod inactive[9.22 µM] and UbGFP stabilizer inactive[9.17 µM].
O=C1c2ccccc2C(=O)c2ccccc21 was read as USP2a inh inactive.

Assay outcomes as filed in PubChem BioAssay.
